# Experimental data as given in PubChem BioAssay (EPA / NIEHS).
# Values joined by “and” are separate entries in the source; they are usually repeats but may differ in a detail not shown here. Identical values can stand only once. Results filed as inconclusive are left out. Some structures have more than one record in an assay (separate samples or runs), and their calls can disagree. Active and inactive are the calls of the source. How the source made its calls: active means hit-call score of the fitted dose curve at least 0.9, where 1 is the maximum; inconclusive means response in the unintended direction; inactive means score below 0.9.
# Key:
# [1] = ACEA_ER_AUC_viability: ACEA Biosciences xCELLigence Real-Time Cell Analysis on Estrogen Receptor Agonism for Viability (AID 2283782);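 further: hit means loss of impedance signal meaning reduced cell growth or viability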
# Summary of the method: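 Read-out: real-time electrical impedance (RT-CES) area under curve, loss of signal taken as reduced viability, normalized to DMSO baseline. T-47D cells, charcoal-stripped serum medium, compounds up to 100 uM final, continuous exposure, 80 h.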
# [2] = ACEA_AR_agonist_AUC_viability: ACEA Biosciences xCELLigence Real-Time Cell Analysis on Androgen Receptor Agonism for Viability (AID 2283775);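 on AC50: viability read 80 hours after compound addition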
# Summary of the method: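 Viability endpoint from xCELLigence impedance in 22Rv1 prostate cells at 80 h. Eight-point series, 100 uM maximum final.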
# [3] = ACEA_AR_antagonist_AUC_viability: ACEA Biosciences xCELLigence Real-Time Cell Analysis on Androgen Receptor Antagonism for Viability (AID 2283776);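 further: 22Rv1 human prostate cancer cells growing on impedance electrode plates; area under impedance growth curve at 80 h after dosing as viability; hits lower the growth signal relative to DMSO meaning cytotoxicity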
# Summary of the method: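 22Rv1 prostate cells, continuous dosing up to 100 uM final (0.5% DMSO max), duplicate plates. Growth measured by impedance; AUC at 80 h, loss of signal vs DMSO.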
# [4] = test system: turtle Estrogen Receptor (ERa), gene 101933533; assay: ATG_trERa_XSP2: Attagene TRANS-FACTORIAL Multi-Species (XSP2) HepG2 Assay for turtle Estrogen Receptor (ERa) (AID 2283812);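 further: actives raise reporter signal above DMSO so AC50 reflects agonist activity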
# Summary of the method: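 Readout is reporter mRNA quantified by RT-PCR with capillary electrophoresis after 24 h compound exposure, increase relative to DMSO. Uses transiently transfected human HepG2 liver cells carrying a chimeric turtle ERa-Gal4 receptor driving GAL4-UAS reporters.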
# [5] = target: Estrogen receptor beta (Homo sapiens) (UniProt Q92731); assay: ATG_hERb_XSP2: Attagene TRANS-FACTORIAL Multi-Species (XSP2) HepG2 Assay for human Estrogen Receptor (ERb) (AID 2283813);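 further: actives raise reporter mRNA above DMSO so AC50 reflects agonist induction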
# Summary of the method: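 Transient TRANS reporter system in HepG2: after 24 h of chemical, RNA is reverse-transcribed, reporter cDNA amplified, FAM-labelled and sized by capillary electrophoresis. Induction of the human ERb-Gal4 reporter is measured relative to DMSO.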
# [6] = target: GAL4 Transcription Factor (Internal Marker), GAL4 (gene 855828) (UniProt P04386); assay: ATG_GAL4_XSP2: Attagene TRANS-FACTORIAL Multi-Species (XSP2) HepG2 Assay for GAL4 Transcription Factor (Internal Marker) (AID 2283814);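 further: GAL4 reporter mRNA background control in MRTU transfected cells not a receptor target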
# Summary of the method: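 Background-control readout: gain-of-signal fitted against DMSO. After 24 h exposure of transfected HepG2 (MRTU, GAL4-UAS reporters; 3 nM 6-alpha-fluorotestosterone, 1.5 nM norgestrel present), transcripts quantified by RT-PCR and capillary electrophoresis fluorescence.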
# [7] = test system: turtle Androgen Receptor (AR), gene 101947425; assay: ATG_trAR_XSP2: Attagene TRANS-FACTORIAL Multi-Species (XSP2) HepG2 Assay for turtle Androgen Receptor (AR) (AID 2283815);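 further: reporter mRNA from a Gal4 chimera of turtle AR measured by RT-PCR; potency for gain of reporter signal meaning activation above DMSO baseline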
# Summary of the method: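 Reporter transcripts were quantified via RT-PCR and capillary electrophoresis and fitted upward against DMSO. Transiently transfected human HepG2 cells carrying NR-Gal4 chimeras were exposed 24 h, with 3 nM 6-alpha-fluorotestosterone plus 1.5 nM norgestrel added.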
# [8] = target: zebrafish Estrogen Receptor (ER1), esr1 (gene 259252) (UniProt P57717); assay: ATG_zfER1_XSP2: Attagene TRANS-FACTORIAL Multi-Species (XSP2) HepG2 Assay for zebrafish Estrogen Receptor (ER1) (AID 2283816)
# Summary of the method: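 After 24 h compound exposure, RNA from transfected HepG2 cells was reverse-transcribed and reporter transcripts resolved by capillary electrophoresis. The TRANS format reads exogenous zebrafish ER1-Gal4 chimera activity on GAL4-UAS elements; gain of signal against DMSO.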
# [9] = target: chicken Estrogen Receptor (ERa), ESR1 (gene 396099) (UniProt P06212); assay: ATG_chERa_XSP2: Attagene TRANS-FACTORIAL Multi-Species (XSP2) HepG2 Assay for chicken Estrogen Receptor (ERa) (AID 2283817);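 further: actives raise reporter signal above DMSO so AC50 reflects ER activation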
# Summary of the method: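 Readout: fluorescent reporter-transcript fragments resolved by capillary electrophoresis after RT-PCR and HpaI cut. Chicken ERa-Gal4 fusion in transiently transfected HepG2, dosed for 24 h; activity taken as increase over DMSO baseline.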
# [10] = test system: zebrafish Estrogen Receptor (ER2a), gene 317734; assay: ATG_zfER2a_XSP2: Attagene TRANS-FACTORIAL Multi-Species (XSP2) HepG2 Assay for zebrafish Estrogen Receptor (ER2a) (AID 2283818);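 further: hits raise reporter mRNA so AC50 reflects activation of zebrafish ER2a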
# Summary of the method: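 Multiplexed trans-reporter readout: RT-PCR then capillary electrophoresis of reporter transcripts after 24 h compound treatment. Human HepG2 carries transfected zebrafish ER2a-Gal4 chimera; 3 nM 6-alpha-fluorotestosterone plus 1.5 nM norgestrel present. Induction scored against DMSO.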
# [11] = test system: chicken Androgen Receptor (AR), gene 422165; assay: ATG_chAR_XSP2: Attagene TRANS-FACTORIAL Multi-Species (XSP2) HepG2 Assay for chicken Androgen Receptor (AR) (AID 2283819);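 further: hits raise reporter mRNA above DMSO so potency is for activation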
# Summary of the method: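 Readout is reporter mRNA induction via RT-PCR/capillary electrophoresis after 24 h chemical exposure, positive direction relative to DMSO. Transiently transfected HepG2 express chimeric chicken AR–GAL4; AR stimulated by 3 nM 6-alpha-fluorotestosterone and 1.5 nM norgestrel.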
# [12] = test system: frog Estrogen Receptor (ER), gene 398734; assay: ATG_frER1_XSP2: Attagene TRANS-FACTORIAL Multi-Species (XSP2) HepG2 Assay for frog Estrogen Receptor (ER) (AID 2283821);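 further: hits raise reporter mRNA above DMSO baseline so potency means agonist or activator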
# Summary of the method: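 Reporter mRNA induction, detected as fluorescence after RT-PCR and capillary electrophoresis, is the endpoint; activity is fitted upward against DMSO. Cells are human liver HepG2 carrying transfected NR-Gal4 chimeras with GAL4-UAS-driven reporters, harvested 24 h post-dosing.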
# [13] = ATG_M_19_XSP2: Attagene TRANS-FACTORIAL Multi-Species (XSP2) HepG2 Assay for M32 Transcription Factor (Internal Marker) (AID 2283822)
# Summary of the method: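 Internal background marker in a multi-species nuclear receptor TRANS panel: transfected HepG2 cells exposed 24 h, with 3 nM 6-alpha-fluorotestosterone and 1.5 nM norgestrel present. Readout is RT-PCR of reporter transcripts resolved by capillary electrophoresis, gain-of-signal versus DMSO.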
# [14] = STM_H9_NormalizedViability: Cytotoxicity Assessment at 120 hours in the Stemina devTOX quickPredict H9 human embryonic stem cell (hESC)-based Assay (AID 2283784)
# Summary of the method: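 CellTiter-Fluor RFU, background-subtracted, expressed relative to 0.1% DMSO neutral control by plate. Pluripotent H9 cells; treatment with daily re-dosing. Plates carried 1uM methotrexate (positive) and 5 nM methotrexate (negative) references.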
# [15] = target: AR (gene 367) (UniProt P10275); assay: ACEA_AR_antagonist_80hr: ACEA Biosciences xCELLigence Real-Time Cell Analysis on Androgen Receptor Antagonism for Proliferation (AID 2283787);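 further: 22Rv1 human prostate cancer cells with growth followed by electrical impedance; hits lower the impedance growth signal relative to DMSO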
# Summary of the method: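 Measures real-time proliferation of 22Rv1 prostate cancer cells by electrode impedance at 80 hours after dosing. Test articles ran at eight concentrations (1:4 steps, top 100 uM final) in biological duplicate.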
# [16] = target: AR (gene 367) (UniProt P10275); assay: ACEA_AR_agonist_80hr: ACEA Biosciences xCELLigence Real-Time Cell Analysis on Androgen Receptor Agonism for Proliferation (AID 2283783);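 further: hits increase impedance growth signal above DMSO baseline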
# Summary of the method: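 Impedance (RT-CES) growth signal at 80 h post-dose; 22Rv1 cells, 8-pt 1:4 series, top 100 uM final, DMSO ≤0.5%; duplicate plates; gain-of-signal fit relative to DMSO baseline.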
# [17] = ATG_M_06_XSP2: Attagene TRANS-FACTORIAL Multi-Species (XSP2) HepG2 Assay for M06 Transcription Factor (Internal Marker) (AID 2283811);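 further: hits are increases in signal above the DMSO baseline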
# Summary of the method: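 Readout: fluorescent reporter-mRNA peaks by capillary electrophoresis after RT-PCR and HpaI digest, scored upward relative to DMSO. Transfected HepG2, 24 h chemical exposure, with 3 nM 6-alpha-fluorotestosterone and 1.5 nM norgestrel added.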
# Sequence of zebrafish Estrogen Receptor (ER1), esr1 (gene 259252) (P57717 whole entry, looked up, the tested form may be a part): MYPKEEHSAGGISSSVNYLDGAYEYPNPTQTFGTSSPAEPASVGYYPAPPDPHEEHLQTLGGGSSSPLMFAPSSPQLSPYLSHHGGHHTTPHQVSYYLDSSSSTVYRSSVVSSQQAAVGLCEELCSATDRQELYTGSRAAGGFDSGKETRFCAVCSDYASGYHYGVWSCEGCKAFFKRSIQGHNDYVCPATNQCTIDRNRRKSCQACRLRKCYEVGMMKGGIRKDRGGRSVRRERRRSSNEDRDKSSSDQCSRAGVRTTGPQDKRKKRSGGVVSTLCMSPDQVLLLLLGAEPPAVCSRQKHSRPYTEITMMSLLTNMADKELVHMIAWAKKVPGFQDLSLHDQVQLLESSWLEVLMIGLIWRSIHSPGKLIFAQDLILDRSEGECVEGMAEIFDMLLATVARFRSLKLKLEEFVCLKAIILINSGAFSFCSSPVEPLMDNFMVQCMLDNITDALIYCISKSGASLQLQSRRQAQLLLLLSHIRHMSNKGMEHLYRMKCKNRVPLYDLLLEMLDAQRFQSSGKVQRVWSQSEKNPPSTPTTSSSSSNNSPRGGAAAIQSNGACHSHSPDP
# Sequence of AR (gene 367) (P10275 whole entry, looked up): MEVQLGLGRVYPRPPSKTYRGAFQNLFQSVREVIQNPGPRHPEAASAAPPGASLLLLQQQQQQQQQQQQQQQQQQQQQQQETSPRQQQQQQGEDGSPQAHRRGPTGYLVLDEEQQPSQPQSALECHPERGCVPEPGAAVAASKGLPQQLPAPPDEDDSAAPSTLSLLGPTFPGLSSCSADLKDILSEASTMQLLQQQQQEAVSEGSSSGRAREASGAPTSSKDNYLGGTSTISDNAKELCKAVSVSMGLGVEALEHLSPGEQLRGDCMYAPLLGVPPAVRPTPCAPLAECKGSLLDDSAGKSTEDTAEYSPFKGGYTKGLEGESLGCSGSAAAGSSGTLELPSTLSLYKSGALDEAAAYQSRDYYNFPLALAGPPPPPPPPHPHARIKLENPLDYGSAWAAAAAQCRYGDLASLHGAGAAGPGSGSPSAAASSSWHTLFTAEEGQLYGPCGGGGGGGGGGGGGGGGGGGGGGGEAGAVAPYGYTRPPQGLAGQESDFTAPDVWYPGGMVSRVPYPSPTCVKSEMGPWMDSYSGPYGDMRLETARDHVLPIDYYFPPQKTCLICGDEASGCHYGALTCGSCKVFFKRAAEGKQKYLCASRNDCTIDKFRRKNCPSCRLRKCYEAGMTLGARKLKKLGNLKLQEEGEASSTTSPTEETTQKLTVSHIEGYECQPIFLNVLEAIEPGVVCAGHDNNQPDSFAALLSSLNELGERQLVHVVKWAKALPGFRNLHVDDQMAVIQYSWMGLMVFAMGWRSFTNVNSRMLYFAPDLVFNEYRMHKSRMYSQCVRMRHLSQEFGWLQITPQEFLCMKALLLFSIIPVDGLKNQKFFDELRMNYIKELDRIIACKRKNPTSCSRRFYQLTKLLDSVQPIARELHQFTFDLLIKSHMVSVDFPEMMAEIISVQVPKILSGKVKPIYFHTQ
# Sequence of chicken Estrogen Receptor (ERa), ESR1 (gene 396099) (P06212 whole entry, looked up, the tested form may be a part): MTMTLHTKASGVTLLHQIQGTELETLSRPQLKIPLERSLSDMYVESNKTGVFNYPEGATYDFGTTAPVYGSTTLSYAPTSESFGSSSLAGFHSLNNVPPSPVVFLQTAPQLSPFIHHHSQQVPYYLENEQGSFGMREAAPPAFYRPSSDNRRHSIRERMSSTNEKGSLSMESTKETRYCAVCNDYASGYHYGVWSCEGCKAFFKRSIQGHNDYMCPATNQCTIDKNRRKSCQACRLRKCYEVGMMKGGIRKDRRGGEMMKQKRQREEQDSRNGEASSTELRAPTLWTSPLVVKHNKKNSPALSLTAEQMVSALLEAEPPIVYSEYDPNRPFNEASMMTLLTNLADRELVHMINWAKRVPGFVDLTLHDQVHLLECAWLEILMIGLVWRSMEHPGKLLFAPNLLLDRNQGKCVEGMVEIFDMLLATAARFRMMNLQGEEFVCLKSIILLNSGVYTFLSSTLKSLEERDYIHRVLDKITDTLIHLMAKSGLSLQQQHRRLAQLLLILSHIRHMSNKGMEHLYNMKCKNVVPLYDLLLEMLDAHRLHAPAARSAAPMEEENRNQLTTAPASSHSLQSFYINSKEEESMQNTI
# Sequence of Estrogen receptor beta (Homo sapiens) (Q92731 whole entry, looked up, the tested form may be a part): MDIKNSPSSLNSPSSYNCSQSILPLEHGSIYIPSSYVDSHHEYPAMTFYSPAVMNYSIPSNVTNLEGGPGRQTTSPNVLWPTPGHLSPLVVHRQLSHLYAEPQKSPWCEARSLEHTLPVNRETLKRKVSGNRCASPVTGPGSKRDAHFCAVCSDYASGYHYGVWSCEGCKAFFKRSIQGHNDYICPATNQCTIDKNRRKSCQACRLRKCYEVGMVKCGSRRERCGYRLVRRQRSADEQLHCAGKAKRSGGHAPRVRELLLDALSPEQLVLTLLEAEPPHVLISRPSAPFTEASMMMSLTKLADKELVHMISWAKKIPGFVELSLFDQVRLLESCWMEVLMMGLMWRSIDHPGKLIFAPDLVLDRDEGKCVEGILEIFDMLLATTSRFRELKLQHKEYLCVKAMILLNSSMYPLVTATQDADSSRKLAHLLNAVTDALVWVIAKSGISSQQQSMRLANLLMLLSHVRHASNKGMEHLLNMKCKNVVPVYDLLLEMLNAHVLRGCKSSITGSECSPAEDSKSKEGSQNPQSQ
# Sequence of GAL4 Transcription Factor (Internal Marker), GAL4 (gene 855828) (P04386 whole entry, looked up, the tested form may be a part): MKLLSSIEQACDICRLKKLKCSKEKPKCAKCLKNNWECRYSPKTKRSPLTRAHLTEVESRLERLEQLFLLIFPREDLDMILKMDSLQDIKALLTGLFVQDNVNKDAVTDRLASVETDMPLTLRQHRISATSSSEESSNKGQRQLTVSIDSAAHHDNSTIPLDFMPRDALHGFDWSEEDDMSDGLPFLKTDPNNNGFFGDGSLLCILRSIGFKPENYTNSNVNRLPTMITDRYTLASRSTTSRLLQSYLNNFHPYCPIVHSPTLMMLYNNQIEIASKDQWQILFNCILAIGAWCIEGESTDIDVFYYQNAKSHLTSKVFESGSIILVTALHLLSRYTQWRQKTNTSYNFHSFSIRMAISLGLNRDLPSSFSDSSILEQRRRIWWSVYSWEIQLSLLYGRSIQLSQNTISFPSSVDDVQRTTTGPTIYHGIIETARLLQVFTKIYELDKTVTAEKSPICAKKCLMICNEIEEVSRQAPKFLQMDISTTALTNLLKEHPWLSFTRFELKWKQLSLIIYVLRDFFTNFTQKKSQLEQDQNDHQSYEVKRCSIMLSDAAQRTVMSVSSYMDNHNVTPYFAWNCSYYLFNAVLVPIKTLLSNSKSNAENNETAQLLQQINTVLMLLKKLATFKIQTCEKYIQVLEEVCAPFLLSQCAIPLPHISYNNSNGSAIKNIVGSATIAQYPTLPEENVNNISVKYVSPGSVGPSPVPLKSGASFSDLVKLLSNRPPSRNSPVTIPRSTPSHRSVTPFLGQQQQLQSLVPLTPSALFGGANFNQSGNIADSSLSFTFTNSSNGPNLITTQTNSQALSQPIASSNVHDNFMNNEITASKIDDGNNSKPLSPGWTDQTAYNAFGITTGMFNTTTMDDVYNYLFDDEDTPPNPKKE
compound,measurement,setting,value
CN(C1CCCCC1)C1CCCCC1,AC50,[1],68.6 µM (active)
Oc1cc(Cl)c(Cl)cc1Cl,AC50,[2],64.8 µM (active)
same,AC50,[3],71.8 µM (active)
same,outcome,[1],inactive
same,AC50,[4],13 µM (active) and 6.06 µM (active)
same,AC50,[5],20.3 µM (active)
same,outcome,[5],inactive
same,outcome,[6],inactive
same,AC50,[7],7.74 µM (active) and 2.23 µM (active)
same,outcome,[8],inactive
same,AC50,[9],29.9 µM (active)
same,outcome,[9],inactive
same,AC50,[10],21.9 µM (active)
same,outcome,[10],inactive
same,AC50,[11],6.4 µM (active) and 3.09 µM (active)
same,AC50,[12],18.8 µM (active)
same,outcome,[12],inactive
same,outcome,[13],inactive
CCOc1cc(C=O)ccc1O,outcome,[1],inactive
c1ccc2c(c1)Oc1ccccc1O2,outcome,[1],inactive
CC(C)O.CC(C)O.OCCN(CCO)CCO.OCCN(CCO)CCO.[Ti],outcome,[2],inactive
same,outcome,[3],inactive
same,outcome,[14],inactive
NC(=O)CCl,AC50,[1],39.6 µM (active)
CCN(CC)C(=O)C(Cl)=C(C)OP(=O)(OC)OC,AC50,[1],25.8 µM (active)
O=[N+]([O-])c1ccccc1O,outcome,[2],inactive
same,outcome,[1],inactive
c1ccc(-c2cccc(-c3ccccc3)c2)cc1,AC50,[1],24.4 µM (active)
CCCCC(CC)COC(=O)Cl (configuration not stated),outcome,[1],inactive
Cc1cc(Cl)ccc1OCCCC(=O)O,outcome,[2],inactive
same,outcome,[3],inactive
same,outcome,[15],inactive
CCC[CH2][Sn]([CH2]CCC)([CH2]CCC)[CH2]CCC,AC50,[3],29.9 µM (active)
same,AC50,[1],22 µM (active)
O=[N+]([O-])c1ccc(Cl)c([N+](=O)[O-])c1,AC50,[2],22.3 µM (active)
same,AC50,[1],1.55 µM (active)
same,outcome,[16],inactive
same,AC50,[14],16.5 µM (active)
same,AC50,[15],24.8 µM (active)
CC(C)=CC1C(C(=O)OCc2cccc(Oc3ccccc3)c2)C1(C)C (configuration not stated),outcome,[3],inactive
same,outcome,[1],inactive
Nc1nc(N)nc(Cl)n1,outcome,[1],inactive
CCCCCCCCCCBr,outcome,[1],inactive
C=C(C)C(=O)OCC(CC)CCCC (configuration not stated),outcome,[1],inactive
CCOC(=O)C(SP(=S)(OC)OC)c1ccccc1 (configuration not stated),outcome,[1],inactive
O=C(O)COc1cc(Cl)c(Cl)cc1Cl,outcome,[16],inactive
[Cl][Sn]([c]1ccccc1)([c]1ccccc1)[c]1ccccc1,outcome,[17],inactive
same,outcome,[9],inactive
same,AC50,[12],0.925 µM (active)
O=c1oc2ccccc2c(O)c1C(CC(O)c1ccc(-c2ccc(Br)cc2)cc1)c1ccccc1 (configuration not stated),outcome,[8],inactive
same,outcome,[11],inactive
same,outcome,[13],inactive
